High-throughput results (PubChem BioAssay)
The list is not random: actives were taken first. Their share in the collection is about 5.9%.
ABHD5-PLIN5 inh = inhibitors of human ABHD5-perilipin-5 interaction. Q00G26+Q8WTS1. Split G. princeps luciferase complementation, luminescence, 4 h. inhibition, % at 4 µM. hit rate 0.78% among 360,000. AID 602281;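 active means inhibition above the mean inhibition across every tested compound plus 3 SD, cut at about 22% in these data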;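 further: 0% = DMSO only wells and the 100% control is not disclosed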
Rtt109 HAT inh = inhibitors of Candida albicans Rtt109/Vps75 histone acetyltransferase. AID 540336. hit rate 0.16% among 330,000. inhibition, % at 34.9 µM. purified Rtt109/Vps75, ThioGlo CoA-SH fluorescence, 4 h;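 active means inhibition of at least 50% in every replicate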
Target sequence (Q5AAJ8 whole entry, looked up): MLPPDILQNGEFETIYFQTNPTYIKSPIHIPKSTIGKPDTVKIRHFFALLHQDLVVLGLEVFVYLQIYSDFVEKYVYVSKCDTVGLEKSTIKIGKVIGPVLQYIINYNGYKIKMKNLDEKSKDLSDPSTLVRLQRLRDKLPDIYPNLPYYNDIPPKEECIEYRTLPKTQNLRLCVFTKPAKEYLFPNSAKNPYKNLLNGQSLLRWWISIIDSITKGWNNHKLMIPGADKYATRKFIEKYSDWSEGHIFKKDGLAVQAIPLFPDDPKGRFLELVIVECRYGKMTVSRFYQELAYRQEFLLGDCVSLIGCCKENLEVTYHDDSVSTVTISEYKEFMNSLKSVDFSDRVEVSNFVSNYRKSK
rCAG binder = binds r(CAG) RNA repeats. inhibition, % at 3 µM. r(CAG) RNA repeat, TO-PRO-1 dye displacement fluorescence. hit rate 1.3% among 370,000. AID 651821;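 active means inhibition above the plate cutoff, the mean of all test compounds on that plate plus 3 SD, cut at about 35% in these data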;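 further: 0% = DMSO alone and 100% = 100 µM mitoxantrone as full dye displacement; higher means more dye released from RNA so lower well fluorescence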
LANA-H2A inh = blocks KSHV LANA binding to histone H2A/H2B. inhibition, % (concentration not given with the values). AID 2629. hit rate 0.6% among 320,000. Q9QR71. cell-free LANA-H2A/H2B peptide, fluorescence polarization; in the data active means inhibition mostly above about 10%, no sharp cut-off; inactive means mostly below about 6.7%
PRMT1 inh = inhibitors of human PRMT1; Q99873; recombinant PRMT1, activity-based probe fluorescence polarization; inhibition, % at 2.79 µM; hit rate 1.3% among 370,000; AID 652257;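 active means inhibition above about 21% made by adding two undisclosed values, limit read from the data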
ALR H2O2 inh = blocks human ALR sulfhydryl oxidase activity. AID 485317. inhibition, % (test concentration not listed). hit rate 3.8% among 290,000. purified ALR, DTT oxidation, H2O2 HRP-luminol luminescence;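 active means mean replicate inhibition above about 79%, with every replicate also reaching it, limit read from the data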
Target sequence (P55789 whole entry, looked up): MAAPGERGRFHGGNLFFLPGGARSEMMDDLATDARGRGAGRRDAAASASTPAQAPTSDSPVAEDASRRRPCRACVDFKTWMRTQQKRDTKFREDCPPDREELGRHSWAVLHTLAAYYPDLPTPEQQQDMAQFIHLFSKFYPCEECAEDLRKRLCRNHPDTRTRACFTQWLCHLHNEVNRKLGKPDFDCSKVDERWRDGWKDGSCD
ABHD5-PLIN5 conf = ABHD5-PLIN5 interaction inhibition, confirmed. shares compounds with ABHD5-PLIN5 inh. biochemical ABHD5-PLIN5 interaction, luminescence. inhibition, % at 4 µM. hit rate 67% among 2,200. AID 651612; in the data active means inhibition above about 23%;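 further: 0% = DMSO vehicle wells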
HNF4 counter = HNF4 split-luciferase signal hit, counter-screen; shares compounds with ABHD5-PLIN5 inh; hit rate 77% among 2,200; HNF4 dimerization, luminescence, biochemical; inhibition, % at 4 µM; AID 651674;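 active means mean inhibition across replicate wells exceeding the computed hit threshold, cut at about 13% in these data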;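 further: light from luciferase halves that rejoin when HNF4 fusion proteins dimerize; 0% = DMSO only wells and the 100% control is not given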
* marks the source's active call; other numbers are inactive results; ? = inconclusive; · = not tested or not shown.

SMILES	ABHD5-PLIN5 inh	Rtt109 HAT inh	rCAG binder	LANA-H2A inh	PRMT1 inh	ALR H2O2 inh	ABHD5-PLIN5 conf	HNF4 counter
Nc1sccc1C(=O)N1CCN(c2ccccc2)CC1	29.9*	·	10.4	·	5.8	·	1.1	42.3*
O=C1Nc2ccccc2/C1=C\C(=O)c1ccccc1	49.7*	-8.4	8.3	0.3	12.8	4.7	81.5*	95.6*
Oc1cccc(NC(=S)Nc2ccccc2)c1	1.8	5.2	2.4	5.2	1.1	47.9	·	·
O=C(O)c1cc([N+](=O)[O-])c(Sc2nc3ccccc3[nH]2)c([N+](=O)[O-])c1	34.9*	-7.1	2.3	3.4	10.8	84.9*	52.8*	54.2*
COc1cc(O)c(C(=O)/C=C/c2ccccc2)c(OC)c1	26.7*	-9.5	5.3	-1.8	-1.8	7.4	50.2*	44.2*
Cn1c(=O)c2cc(S(=O)(=O)N3CCN(CCO)CC3)ccc2n(C)c1=O	·	·	-0.4	·	-5.2	·	·	·
COc1ccc(-n2c(CCC(=O)O)ccc2-c2ccccc2)cc1	-1.8	-13.2	3.5	-0.2	-9.6	23.9	·	·
CCCCc1c(-c2ccccc2OC)ncn1C(C)c1ccccc1 (stereo not drawn)	·	·	0.1	·	1.9	·	·	·
CCOC(=O)c1ccc(OCCOc2ccccc2C)cc1	-1.8	-4.9	-4.8	-0.3	-6.0	·	·	·
O=C(COC(=O)c1cc(S(=O)(=O)N2CCc3ccccc3C2)ccc1Cl)NCc1ccco1	28.5*	5.7	10.6	-4.6	6.6	3.5	45.1*	59.2*
O=C(N[C@@H](Cc1ccccc1)C(=O)CCl)OCc1ccccc1	65.5*	-3.4	0.8	-4.7	6.3	97.5*	96.5*	106.5*
COc1ccc(N2C(=O)CC(NCc3ccncc3)C2=O)cc1 (stereo not drawn)	3.5	·	16.3	4.2	8.2	-3.4	·	·
COc1ccccc1/C=C/C(=O)c1ccccc1	28.8*	4.5	-3.5	5.8	-1.8	10.9	54.7*	33.7*
Cc1cc(Br)cn2c(CC(C)(C)C)c(C3CCCCC3)nc12	5.3	·	-1.0	·	1.4	·	·	·
CC1CCN(S(=O)(=O)c2ccc(NC(=O)Cn3nnc(-c4ccccc4)n3)cc2)CC1	26.1*	-1.7	32.6	-2.1	-0.4	-3.5	52.9*	-1.3
CC(NC(=O)COC(=O)C1CCC1)c1ccccc1 (stereo not drawn)	23.5*	16.7	0.0	-1.6	1.1	-1.1	4.1	1.1
O=C(NCc1ccco1)c1cccc2c1C(=O)c1ccc(N3CCCC3)cc1S2(=O)=O	25.8*	5.5	-30.0	6.1	37.1*	15.6	32.9*	73.5*
CCN(CC)c1ccc(C=C2SC(=S)NC2=O)cc1	6.2	-0.1	24.9	·	-17.5	·	·	·
CC1(C(=O)NS(=O)(=O)Cc2ccccc2)CCN1C(=O)C1(c2ccc(Cl)cc2)CC1 (stereo not drawn)	-4.0	·	33.1	·	-3.8	·	·	·
O=C1/C(=C\c2ccc(Cl)c(Cl)c2)CN(C(=O)CCN2CCOCC2)C/C1=C/c1ccc(Cl)c(Cl)c1	98.9*	-4.3	6.4	·	6.0	·	103.4*	107.9*
Cc1ccc(CSc2nnc(-c3cccs3)o2)cc1C	·	·	1.1	·	-4.0	·	·	·
CCCn1nc2cc(C(=O)N(CC)c3ccc(OC)cc3)ccc2c1OCC	71.3*	5.9	-7.9	3.8	-1.9	-1.6	3.1	0.4
NC(=O)C1CCN(C(=O)COc2ccc3ccccc3c2)CC1	-5.5	13.6	0.6	0.6	-2.9	-14.6	·	·
CC1(C(=O)NS(=O)(=O)c2ccccc2Cl)CCN1C(=O)CCc1ccccc1 (stereo not drawn)	6.3	·	6.9	·	3.2	·	·	·
COc1ccc(C(=O)/C=C2\C(=O)Nc3ccc(Br)cc32)cc1	85.5*	-6.1	18.2	·	11.3	·	97.5*	91.2*
SMILES	ABHD5-PLIN5 inh	Rtt109 HAT inh	rCAG binder	LANA-H2A inh	PRMT1 inh	ALR H2O2 inh	ABHD5-PLIN5 conf	HNF4 counter
Cc1c(O)ccc(/C(Cc2ccc3ccccc3n2)=N\O)c1O	-2.8	12.4	-2.8	0.0	-2.2	27.7	·	·
Cc1cccc(NC(=O)NNC(=O)c2cc3ccccc3cc2O)c1C	2.0	-6.7	30.2	-3.4	1.0	-8.8	·	·
COCCCNC(=O)C[C@H]1C[C@@]2(C(=O)OC)C(=C[C@H](C(C)(C)C)O[C@@H]2C)N(CCc2ccc(OC)c(OC)c2)C1=O	·	·	-2.5	·	1.9	·	·	·
Cc1ccc(S(=O)(=O)NC(=O)C2(C)CCN2C(=O)c2cccc(F)c2)nc1 (stereo not drawn)	2.6	·	3.2	·	3.1	·	·	·
CN(C)CCCN(C(=O)/C=C/c1cccs1)c1nc2ccc(F)cc2s1	38.7*	0.5	4.3	-3.8	2.1	-5.1	20.4	24.3*
O=C(O)c1ccccc1Sc1c([N+](=O)[O-])cc(C(F)(F)F)cc1[N+](=O)[O-]	27.0*	-11.2	1.6	-1.1	4.0	-11.2	46.5*	29.5*
COC(=O)c1cc(=O)n(-c2ccc(F)cc2)c(=Nc2ccc(F)cc2)s1	39.5*	-1.6	0.2	2.4	0.5	6.7	71.3*	49.3*
COCc1cccc(-c2csc(C(N)c3ccc(F)c(F)c3)n2)c1 (stereo not drawn)	-2.9	·	-0.8	·	-2.0	·	·	·
CC(=O)c1ccc2noc(-c3ccccc3)c2c1	28.0*	-1.3	5.7	-3.3	0.6	-3.8	30.8*	49.5*
Cc1ccc(Nc2cc(C)nc(NCc3ccccc3)n2)cc1	23.5*	13.3	4.9	-3.2	-0.1	2.3	12.5	15.4*
CCCCCNC(=O)C(c1ccc(C#N)cc1)n1c(=O)c(-c2ccco2)nc2ccccc21 (stereo not drawn)	75.2*	·	31.6	·	15.5	·	43.8*	10.4
Cc1cccc(-c2nc(=S)c3c(n2Cc2ccco2)CCCC3)c1	28.2*	-9.1	3.9	0.1	7.6	?	6.7	10.6
NNc1nc2sc3c(c2c(=O)n1-c1ccccc1)CCCC3	8.3	2.8	6.9	-4.8	3.2	13.0	·	·
COc1ccc(C(=O)/C=C/c2ccc(OC)c(O)c2)c(F)c1	29.4*	13.3	4.3	-2.1	3.9	65.7	55.4*	49.7*
Oc1ccccc1C=Nc1ccccc1-c1nc2ccccc2[nH]1	1.0	·	5.0	2.3	0.1	34.2	·	·
